HT1080-NT tox – kills 2HG-producing HT-1080-NT fibrosarcoma cells. 1.6% of 360,000 active. Potency, µM (top dose mostly 46.1 µM), for inactives: at the top dose activity, negative = less viability, actives largely listed as cytotoxic. AID 686970. HT-1080-NT fibrosarcoma viability, CellTiter-Glo ATP luminescence, 48 h;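 also: NT is the 2HG producing partner of a matched IDH1 knockdown line; 0% = DMSO-treated cells and -100% = media-only wells without cells; nearly all actives have a fitted effect of over 55% in size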
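Fibrosarcoma NT cells, 750 per well in 5% FBS RPMI, were exposed to compound for 48 hours. Viability: CellTiter-Glo luminescence.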
DT40 TDP1 CPT – DT40-hTDP1 cell growth loss with CPT; 12% of 420,000 active; chicken DT40 Tdp1-/-;hTDP1 cells + 20 nM CPT, ATP luminescence, 48 h; Potency, µM (highest dose often 46.2 µM), for inactives: at the top dose activity change, negative = growth inhibition, most hits filed as inhibitors; also: nearly all actives have a fitted effect of over 55% in size
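Cell growth measured by CellTiter-Glo luminescence after a minimum 48 h, 37 C compound exposure with 20 nM CPT in Tdp1-knockout DT40 cells stably expressing hTDP1, seeded 400/well; qHTS titration format.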
DT40 TDP1 no CPT – qHTS for Inhibitors of human tyrosyl-DNA phosphodiesterase 1 (TDP1): qHTS in cells in absence of CPT; 15% of 420,000 active; DT40 Tdp1-/- hTDP1 cells, no CPT, ATP luminescence, 48 h; Potency, µM (titrated, usually from 46.2 µM), for inactives: top-dose activity change, negative = growth inhibition, hits mostly inhibitors; also: nearly all actives have a fitted effect of over 55% in size
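Luminescent ATP content (CellTiter-Glo) served as the growth readout. Knockout chicken DT40 cells expressing human TDP1 were exposed to compounds without camptothecin for a minimum 48 hr at 37 °C.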
KB-3-1 cytotox – kills parental KB-3-1 adenocarcinoma cells. AID 1347075. KB-3-1 viability, CellTiter-Glo ATP luminescence, 72 h. 1.4% of 400,000 active. Potency, µM (doses to about 46.1 µM), hits mostly cytotoxic; also: nearly all actives have a fitted effect of over 60% in size
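KB-3-1 parental drug-naive adenocarcinoma cells in DMEM/10% FBS, incubated 72 h at 37 C with pin-transferred compounds across a concentration series. Viability by CellTiter-Glo luminescence; concentration-response curves fitted after normalization.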
KB-V1 cytotox – KB-V1 MDR subline cytotoxicity; KB-V1 MDR cells viability, CellTiter-Glo, 72 h; Potency, µM (series often up to 46.1 µM), actives largely listed as cytotoxic; 3.4% of 400,000 active; AID 1347076; also: nearly all actives have a fitted effect of over 60% in size
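Potencies derive from concentration-effect curves fitted to normalized luminescence (CellTiter-Glo) of KB-V1 cells treated for 72 h at 37 degrees C in phenol-red-free DMEM containing 10% FBS.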
HT1080 IDH1KD tx – toxicity to HT-1080 IDH1 knockdown cells (counter line) | 2% of 360,000 active | Potency, µM (doses to about 46.1 µM), for inactives: top-dose activity, negative = toxicity, hits mostly cytotoxic | HT-1080 IDH1 knockdown viability, ATP luminescence, 48 h;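 also: 0% = DMSO wells and -100% = cell-free medium wells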
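HT-1080-IDH1KD cells (IDH1 knocked down), 750/well in RPMI with 5% FBS, treated with compound 48 h at 37 degrees C. Viability by CellTiter-Glo luminescence, normalised to DMSO and no-cell wells; concentration-response curves classed.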
* hit, by the source's call; i = inactive; ? = inconclusive; / = no result shown; [ ] = remark or other dose. Hits are enriched below; roughly 19% of the tested compounds scored in any of these assays. Calls follow the shape of the dose curve; as a rule, active = well fitted curve in the direction sought with a large enough effect; inconclusive = small, poorly fitted or top-dose-only effect, or another doubt; inactive = no such curve, though single readings can be large; an effect the other way counts as inactive or inconclusive. Unless noted, % is scaled to controls: 0 for no effect and ±100 for the full control effect; potency is read from the fitted curve at half-maximal effect.

SMILES	HT1080-NT tox	DT40 TDP1 CPT	DT40 TDP1 no CPT	KB-3-1 cytotox	KB-V1 cytotox	HT1080 IDH1KD tx
COc1ccc(-c2oc3ccccc3c(=O)c2O)cc1	/	-3%	0%	/	/	/
Cn1cccc1/C=N/NC(=O)c1cc(-c2cccs2)nc2ccccc12	?	8.2µM*	5.8µM*	7.3µM*	6.5µM*	?
CCN(CC)C(=O)c1cccc(-c2csc(C(NC(C)=O)c3ccc(F)c(F)c3)n2)c1 (centres undefined)	-2%	?	?	i	i	-1%
CCN(CC)CCn1c2c(c(SCC(=O)Nc3nc4ccc(C)cc4s3)nc1=O)CCC2	6%	6.5µM*	5.8µM*	i	i	2%
C/C=C/c1ccc(OCC(O)CN(C)Cc2ccc(SC)cc2)c(OC)c1 (centres undefined)	-21%	?	23µM*	i	i	-10%
Cc1ccc(C)c(NC(=S)NNC(=O)c2csc3c2CCCC3)c1	-26%	-24%	-22%	i	?	?
CN(C)c1ccc(C(=O)Nc2nc3c(s2)CCCC3)cc1	1%	?	?	i	i	-18%
CC(C)n1c(CCC(=O)O)ccc1-c1ccccc1	-7%	4%	2%	i	i	-1%
COc1cccc(N=Nc2c(N)[nH][nH]c2=O)c1	-11%	-12%	?	i	18µM*	-2%
CCN1CCN(C(=O)c2cnn3c(C(F)F)cc(-c4ccc(C)cc4)nc23)CC1	5%	-19%	?	i	i	-1%
CCCc1nc(NC2CCCCC2)c(C#N)c2c1COC(C)(C)C2	-26%	18µM*	29µM*	i	i	5%[9.24 µM]
CC(=O)c1cccc(NC(=S)NC(=O)c2ccc(C)cc2)c1	0%	?	18µM*	i	?	-3%
NC(=O)C1(N2CCCCC2)CCN(C(=O)Nc2ccc(F)cc2F)CC1	/	5%	-2%	/	/	/
COc1ccc(/C=C2\CCC(C3CCCC3)C2=O)c(OC)c1OC (centres undefined)	-5%	?	18µM*	i	i	2%
Clc1ccccc1Cn1nnc2c(N3CCCC3)ncnc21	?	?	?	i	i	20µM*
Cc1cccc(-c2cccc(NC(=O)C3CCCN(C(=O)c4cccnc4)C3)c2)c1 (centres undefined)	3%	18µM*	15µM*	i	?	-12%
COc1ccc(NC(=O)C(C)N(C)Cc2ccc3ccccc3c2)cc1 (centres undefined)	-2%	?	13µM*	i	i	-18%
COCc1c(C#N)c(NCCc2ccc(F)cc2)nc(C)c1[N+](=O)[O-]	2%	7%	-26%	?	5.2µM*	4%
CCN1CCN(S(=O)(=O)c2ccc(Cl)c(C(=O)N(C)Cc3ccc(F)cc3)c2)CC1	-4%	-30%	?	i	?	-26%
CC(C)N(C(=S)Nc1ccc(S(=O)(=O)N2CCOCC2)cc1)c1ccccc1	0%	-18%	?	i	i	-2%
COc1ccc(Nc2ccc(C(F)(F)F)cc2[N+](=O)[O-])cn1	6%	-3%	14%	i	i	12%
Cc1ccc(-c2nnc(SCC(=O)Nc3ccc4c(c3)oc3ccccc34)n2C)c(Cl)c1	?	?	-26%	i	2.6µM*	-4%
Cc1ccccc1OCc1nnc(SCC(=O)Nc2ccc3c(c2)oc2ccccc23)n1C	10%	?	?	i	i	7%
COc1ccc(NC(=O)C(NC(=O)c2ccccc2)C(C)C)cc1 (centres undefined)	0%	3%	4%	i	21µM*	?
Cc1nn(-c2ccccc2)c(C)c1/C=N/NC(=O)c1cc(-c2ccc(Br)s2)[nH]n1	?	2.9µM*	4.6µM*	?	?	?
SMILES	HT1080-NT tox	DT40 TDP1 CPT	DT40 TDP1 no CPT	KB-3-1 cytotox	KB-V1 cytotox	HT1080 IDH1KD tx
O=C(c1cccs1)c1cn(CCOc2ccccc2F)c2ccccc12	/	?	18µM*	/	/	/
CCCCC1=CC2=CC(=O)C(C)(OC(=O)CC)C(=O)C2=CN1CCc1ccccn1 (centres undefined)	1%	-5%	-4%	i	i	-17%
COc1ccccc1N1CCN(CC(=O)Nc2sccc2C#N)CC1	1%	-19%	?	i	i	-2%
Cc1nc(-c2ccc(S(=O)(=O)Nc3cccc(Cl)c3)cc2)co1	-9%	-28%	6%	i	i	3%
Cc1ccc2nc(-c3ccc(NC(=O)C(C)Sc4nncs4)cc3)sc2c1 (centres undefined)	?	?	9.2µM*	i	12µM*	-17%
CN1OC[C@@H]2CN(C(=O)CCc3ccccc3)[C@H](c3ccc(N4CCCCC4)cc3)C[C@@H]21	3%	?	?	i	?	12%
CCCCc1c(C)[nH]c2nc3ccccc3n2c1=O	3%	1%	1%	i	i	5%
Cc1c(C(=O)NCC2CCCO2)oc2ccc(S(=O)(=O)N3CC(C)CC(C)C3)cc12 (centres undefined)	0%	?	?	?	?	-3%
C#CCOc1c(Cl)cc(/C=N/NC(N)=S)cc1OCC	4%	?	10µM*	i	?	3%
CCCCCCCCN1C(=O)[C@H](CC(=O)NCCc2ccccc2OC)C[C@@]2(C(=O)OCC)CCCC=C12	?	?	29µM*	i	21µM*	?
CN1C=CC=C/C1=C1\SC(=S)N(N)C1=O	21%	7%	-24%	i	i	13%
CC(C)CNC(=O)C1Nc2ccc(OC(F)(F)F)cc2C2C=CCC12 (centres undefined)	0%	?	13µM*	i	i	11%
Cc1ccc(C2CC(C(F)(F)F)n3ncc(C(=O)NCc4ccco4)c3N2)cc1 (centres undefined)	-2%	-28%	?	i	i	2%
Cc1ccc(Cl)cc1N1CCN(c2ncnc3onc(C)c23)CC1	/	6.5µM*	5.8µM*	?	?	/

Screening results (PubChem BioAssay)
